Measurements from PubChem BioAssay.
Calls of active or inactive are those of the source. Rule as the data show it: active = fold change permeability below about 0.7 or above about 1.3; inactive = in between.

Assay: compounds altering in vitro BBB leakiness – cell-based, FITC-avidin fluorescence, HTS, primary screen (AID 1963498); also: test concentration not given here
Conditions: brain endothelial barrier, actives lie on both sides

SMILES | fold change permeability
CC(C)(CO)Cc1cc(C(C)(C)C)c(O)c(C(C)(C)C)c1 | 1.1 (inactive)
Cc1cc(Nc2cc(N3CCN(C)CC3)nc(Sc3ccc(NC(=O)C4CC4)cc3)n2)n[nH]1 | 1.6 (active)
CCCCS(=O)(=O)N[C@@H](Cc1ccc(OCCCCC2CCNCC2)cc1)C(=O)O | 1.5 (active)
CCN(Cc1cccnc1)C(=O)CN(c1ccc(OC)nc1)S(=O)(=O)c1ccccc1C | 1.9 (active)
C=C1C(=O)O[C@@H]2[C@H]3O[C@]3(C)CC/C=C(\C)CC[C@@H]12 | 1.3 (active)
COc1ccccc1OCCNCC(O)COc1cccc2[nH]c3ccccc3c12 (stereo unspecified) | 1.7 (active)
CC(C)=CCC/C(C)=C/CC/C(C)=C/CSc1ccccc1C(=O)O | 1.4 (active)
CCn1c(=O)[nH]c2cc(Cl)c(Cl)cc21 | 0.7 (active)
Cn1c(=O)c2c(ncn2CC2OCCO2)n(C)c1=O | 1 (inactive)
CN1CCN(CCCN2c3ccccc3Sc3ccc(Cl)cc32)CC1 | 1 (inactive)
CC(CCc1ccc(O)cc1)NCCc1ccc(O)c(O)c1 (stereo unspecified) | 1.2 (inactive)
CC(C)C(=O)Nc1n[nH]c2cc(-c3cccc(NS(=O)(=O)C4CC4)c3)ccc12 | 1.2 (inactive)
CC(=O)N[C@H]1[C@H]([C@H](O)[C@H](O)CO)OC(C(=O)O)=C[C@@H]1N=C(N)N | 0.9 (inactive)
NC(=O)N1c2ccccc2C=Cc2ccccc21 | 1.1 (inactive)
Cc1cc(Cl)ccc1OCCCC(=O)NO | 1 (inactive)
CCCCCCCCCCCCCCCCCCOC[C@H](COP(=O)([O-])OCC[N+](C)(C)C)OC | 1.5 (active)
